Source: PubChem BioAssay (Tox21)
Results filed as inconclusive are left out. A call without a number means that no potency is given here. Some compounds were tested as several samples or in several runs, with calls that do not always agree. Calls of active or inactive are those of the source. Unless noted, calls follow the shape of the dose curve; as a rule, active = well fitted cell-killing curve with a large enough effect in the repeat runs; inconclusive = weak or mixed curves, or effect the other way; inactive = no such curve, though single readings can be large or run the other way.

Biological target: Vitamin D3 receptor (Homo sapiens) (UniProt P11473)
Test: qHTS assay to identify small molecule agonists of the vitamin D receptor (VDR) signaling pathway (AID 743222; calls by dose curve)
Conditions: HEK293T VDR-UAS-bla, beta-lactamase FRET ratio, 16 h; series mostly up to 63.5 µM
Procedure, shortened: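 Beta-lactamase reporter readout (LiveBLAzer B/G FRET, 2 h RT) in VDR-bla cells after 16 h compound treatment at 37C, 5% CO2; cells pre-incubated 4 h before pin transfer of DMSO solutions.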

Chain of Vitamin D3 receptor (Homo sapiens) (P11473 whole entry, looked up): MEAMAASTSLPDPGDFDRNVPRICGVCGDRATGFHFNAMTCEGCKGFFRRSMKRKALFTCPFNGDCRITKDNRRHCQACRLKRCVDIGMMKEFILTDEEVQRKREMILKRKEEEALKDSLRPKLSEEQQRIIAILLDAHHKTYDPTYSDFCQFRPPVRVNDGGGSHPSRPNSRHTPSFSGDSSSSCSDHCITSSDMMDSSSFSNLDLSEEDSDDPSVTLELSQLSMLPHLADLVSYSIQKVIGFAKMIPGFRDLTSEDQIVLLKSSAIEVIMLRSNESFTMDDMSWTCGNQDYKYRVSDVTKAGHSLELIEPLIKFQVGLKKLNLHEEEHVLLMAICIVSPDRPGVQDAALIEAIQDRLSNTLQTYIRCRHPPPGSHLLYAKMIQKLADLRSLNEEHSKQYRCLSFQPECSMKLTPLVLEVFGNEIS

Compound | Potency
Clc1ccc(C(Cn2ccnc2)OCc2ccsc2Cl)c(Cl)c1 (configuration not stated) | inactive
c1ccc(Sc2ccccc2)cc1 | inactive
CCC(=O)OCCc1ccccc1 | inactive
CCO[Si](CCCSSSSCCC[Si](OCC)(OCC)OCC)(OCC)OCC | inactive
CCN(CC)CCSC(=O)C(c1ccccc1)c1ccccc1 | inactive

Biological target: Vitamin D3 receptor (Homo sapiens) (UniProt P11473)
Test: qHTS assay to identify small molecule antagonists of the vitamin D receptor (VDR) signaling pathway (AID 743223; active = well fitted inhibition curve with a large enough effect in the signal ratio in the repeat runs, not every such curve was filed as active; the % refers to the signal ratio)
Conditions: VDR-UAS-bla HEK293T, beta-lactamase FRET ratio, 16 h; series mostly up to 61 µM
Procedure, shortened: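 VDR-bla cells were plated, incubated 4 h at 37C, then given compound and 1alpha,25-dihydroxyvitamin D3 (3 nM final). After 16 h at 37C, LiveBLAzer B/G FRET substrate was added for 2 h at room temperature and fluorescence read.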

Compound | Potency
COC(=O)NCCC[Si](OC)(OC)OC | inactive
C=CCCCCCCC=C | inactive
O=S(=O)(O)CCCN1CCOCC1 | inactive
c1ccc(Sc2ccccc2)cc1 | inactive
CCN(CC)CCSC(=O)C(c1ccccc1)c1ccccc1 | inactive

System: not listed separately
Test: qHTS assay to identify small molecule agonists of the vitamin D receptor (VDR) signaling pathway - cell viability counter screen (AID 743224); also: nearly all actives have a fitted effect of over 50% in size; also: potency is read from the fitted curve at half-maximal effect
Conditions: VDR-bla HEK293T viability, CellTiter-Glo luminescence, 16 h; series mostly up to 62.6 µM
Procedure, shortened: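 Cytotoxicity counter screen: VDR-bla cells, 16 h compound exposure at 37C, 5% CO2; CellTiter-Glo luminescence, 30 min RT, same wells as bla read.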

Compound | Potency
Cc1ccc(-n2[nH]c(C)c(N=Nc3cccc(-c4cccc(C(=O)O)c4)c3O)c2=O)cc1C | inactive
COC(=O)NCCC[Si](OC)(OC)OC | 49 µM (active)
CC(C)c1cccc(C(C)C)c1N1C(=O)c2ccc(O)cc2C1=O | 43.6 µM (active)
CCC(C)c1cc([N+](=O)[O-])cc([N+](=O)[O-])c1OC(=O)OC(C)C (configuration not stated) | 54.9 µM (active)
COc1ccc2sc(C(=O)Nc3nnn[nH]3)c(OC(C)C)c2c1 | inactive
S=P(N1CC1)(N1CC1)N1CC1 | 41 µM (active)
CCOC(=O)N1CCC(=C2c3ccc(Cl)cc3CCc3cccnc32)CC1 | 54.9 µM (active) and inactive
O=S(=O)(O)CCCN1CCOCC1 | inactive
CC1CCCNC1 (configuration not stated) | 47.9 µM (active)
CC(C)(c1cc(Br)c(OCCO)c(Br)c1)c1cc(Br)c(OCCO)c(Br)c1 | 38 µM (active)
O=C(Oc1ccccc1)c1cccc(C(=O)Oc2ccccc2)c1 | inactive
c1ccc(Sc2ccccc2)cc1 | 49 µM (active)
CCC(=O)OCCc1ccccc1 | 41.8 µM (active)
CC1=C(/C=C/C(C)=C/C=C/C(C)=C\C=O)C(C)(C)CCC1 | 41.3 µM (active)
CC(=O)OC(OC(C)=O)c1ccc([N+](=O)[O-])o1 | 44.4 µM (active)
O=C1NCCN1CCN1CCC(c2cn(-c3ccc(F)cc3)c3ccc(Cl)cc23)CC1 | 11.9 µM (active)
C=CC(=C)CCC=C(C)C | 54.9 µM (active)
Brc1ccccc1-c1ccccc1 | inactive
O=C(NO)c1ccccc1 | inactive
CNCC[C@H](Oc1cccc2ccccc12)c1cccs1 | 11.9 µM (active)
C=C1C(C)(C)[C@@]2(Cl)C(Cl)[C@]1(Cl)C(Cl)(Cl)C2(Cl)Cl (some centres not stated) | 38.2 µM (active)
C=C(c1ccc(C(=O)O)cc1)c1cc2c(cc1C)C(C)(C)CCC2(C)C | 21.9 µM (active) and inactive
